From PubChem BioAssay (NCI)
This is part of a sample that, as a whole, favours compounds with a hit. Of some 79,000 tested, about 15% had one in any assay. Cut-off read from the data, not from the text of the source: active = growth inhibition above about 70%; inactive = the rest. Where a SMILES comes first, the peptide text is derived from it.

Key:
[1] = NCI Yeast Anticancer Drug Screen. Data for the rad50 strain (AID 155);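 note: 0% = growth of vehicle-only cultures of the same strain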; conditions: S. cerevisiae rad50 strain growth inhibition; at 50.0 µM; hits give high values
Summary of the method: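 A DNA repair-deficient yeast mutant serves as the test organism; compound-induced growth inhibition is calculated against vehicle-treated cells.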

[2] = NCI Yeast Anticancer Drug Screen. Data for the mec2-1 strain (AID 157); conditions: S. cerevisiae mec2-1 strain, at 50.0 µM, hits give high values
Summary of the method: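 Using mec2-1 yeast: add compound, measure growth, express inhibition versus vehicle-treated cultures.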

[3] = NCI Yeast Anticancer Drug Screen. Data for the sgs1 mgt1 strain (AID 161);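 note: 0% = growth of cultures given vehicle only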; conditions: S. cerevisiae sgs1 mgt1 strain, at 50.0 µM, hits give high values
Summary of the method: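 Compounds are added to genetically altered yeast, and growth is compared with cultures given vehicle alone to give percent inhibition.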

[4] = NCI Yeast Anticancer Drug Screen. Data for the cln2 rad14 strain (AID 165);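 note: 0% = growth equal to vehicle treated cultures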; conditions: S. cerevisiae cln2 rad14 strain, at 50.0 µM, hits give high values
Summary of the method: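 Yeast strain cln2 rad14, bearing defects in cell cycle control and DNA repair, serves as the test system; values reflect growth inhibition compared with vehicle.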

[5] = NCI Yeast Anticancer Drug Screen. Data for the bub3 strain (AID 167); conditions: S. cerevisiae bub3 mutant strain, at 50.0 µM, hits give high values
Summary of the method: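 Inhibition values come from growth of compound-treated mutant yeast normalised to vehicle-treated controls.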

[6] = NCI Yeast Anticancer Drug Screen. Data for the mlh1 rad18 strain (AID 175); conditions: S. cerevisiae mlh1 rad18 strain growth inhibition; at 50.0 µM; hits give high values
Summary of the method: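 Steps: expose repair-defective yeast to compound; measure growth; express inhibition against vehicle-treated controls.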

Measured: growth inhibition

CC(C)(C)OC(=O)Cn1ncn(NC(=O)Cc2ccccc2)c1=O
inactive: [1] -20.5% | [2] -24.5% | [3] -21.4% | [4] -56.2% | [5] -38.2% | [6] -0.1%

O=C(O)c1c(Cl)c(Cl)c(Cl)c(Cl)c1C(=O)Nc1cccc(C(F)(F)F)c1
inactive: [1] -9.55% | [2] 10.2% | [3] -8.8% | [4] -7.35% | [5] -1.7% | [6] -14.7%

O=C1C(O)=C(Cl)C(=O)C(O)=C1Cl.[Zn+2]
inactive: [1] -40.5% | [2] -25.8% | [3] -10.2% | [4] -9.1% | [5] -16.9% | [6] -26.8%

COC(=O)C(NC(=O)C(NC(=O)C(N)C(C)C)C(C)C)C(C)C (stereo not drawn) (H-Val-Val-Val-OMe; configuration not given here)
inactive: [1] 5.3% | [2] 20.6% | [3] 5.4% | [4] -11.7% | [5] -3.4% | [6] -9.5%

COc1cc(N=Nc2c[nH]c3ccccc23)c(OC)cc1N=Nc1ccc([N+](=O)[O-])cc1
inactive: [1] 26.3% | [2] 16.8% | [3] 0.6% | [4] -22% | [5] 13.7% | [6] 34.8%

COc1ccccc1OC(C)=O
inactive: [1] -5.2% | [2] -14.4% | [3] -2.3% | [4] -8.2% | [5] -1.35% | [6] 17.9%

CN(C)c1ccc(/C=N/NS(=O)(=O)c2ccc(N)cc2)cc1
inactive: [1] -4.4% | [2] -9.95% | [3] 18.8% | [4] -3.45% | [5] -32.2% | [6] -12.6%

CSC(/C=C/c1ccccc1)=Nc1ccccc1
inactive: [1] 3.2% | [2] 11.9% | [3] -0.9% | [4] -21.6% | [5] 23.6% | [6] 15%

CC(=O)/C(=C\c1ccccc1)C(=O)CCN(C)C
inactive: [1] 21.9% | [2] 36.6% | [3] 14.4% | [4] 12.2% | [5] 7% | [6] -9.9%

CCCCC(N)=O
inactive: [1] -21.9% | [2] -9.05% | [3] 9.8% | [4] 5.7% | [5] -5.2% | [6] 4.3%

O=C(O)C1CSC2(CCCN(Cc3ccccc3)C2)N1 (configuration not stated)
inactive: [1] -17.7% | [2] -29.4% | [3] -5.85% | [4] -3.7% | [5] -17.1% | [6] 5.2%

CCCCCCCCCCCCCCCCS(=O)(=O)N/N=C(/C)N(C)c1ccc(OC)cc1
inactive: [1] -15.4% | [2] -32.4% | [3] -6.1% | [4] -10.4% | [5] -15.4% | [6] -7.15%

O=[S@@]1Nc2cc3ccccc3cc2S1
inactive: [1] 23.2% | [2] -3.35% | [3] 17.6% | [4] 17.1% | [5] -14.9% | [6] 39.2%

O
inactive: [1] 13.2% | [2] 9.15% | [3] 17% | [4] 6.2% | [5] -16.8% | [6] -4%

O=C1OC(c2ccccc2)=N/C1=C\c1cccc2ccccc12
inactive: [1] -45.9% | [2] -36.6% | [3] -13.6% | [4] 0.35% | [5] -16.4% | [6] -31.1%

OC1c2ccccc2-c2c(Cl)cc(Cl)cc21 (configuration not stated)
inactive: [1] 0.25% | [2] 6.1% | [3] 11.2% | [4] -45.9% | [5] 3.95% | [6] 1.95%

Cc1ccc(/C=C2\CCCC(C(NO)c3ccc(C)cc3)C2=NO)cc1 (configuration not stated)
inactive: [1] -10.9% | [2] -20.2% | [3] 3.1% | [4] 1.2% | [5] -6.6% | [6] -9.25%

CCOC(=O)CCC[n+]1cccc(C#N)c1
inactive: [1] 3.3% | [2] 1.4% | [3] 2% | [4] -3.35% | [5] -3.15% | [6] -1.35%

CC(=O)CC(C)(C)NNC(N)=S
inactive: [1] 1.45% | [2] 0.7% | [3] 14.3% | [4] -21.6% | [5] -4.2% | [6] 22.2%

N#C/C(=C\n1c(=S)[nH]c2ccc([N+](=O)[O-])cc21)c1cccc(Cl)c1
inactive: [1] -25.2% | [2] -13.9% | [3] -34.1% | [4] 3.75% | [5] -2.45% | [6] -11.2%

O=C1CCc2cc3c(cc21)OCO3
inactive: [1] 4.8% | [2] -33.8% | [3] -3.95% | [4] -9.35% | [5] 6.7% | [6] -6.15%

O=c1[nH]c(=S)c2[nH]c(=O)n(-c3ccccc3)c2[nH]1
inactive: [1] -15.3% | [2] -7.5% | [3] -59.1% | [4] -26.7% | [5] -9.9% | [6] -14.7%

CCOP(=O)(OCC)/C(C#N)=C/c1cc(OC)ccc1OC
inactive: [1] 28.4% | [2] -4.75% | [3] -2.65% | [4] -8.9% | [5] -13.4% | [6] 11.8%

O=C(NSNc1ccccc1)c1ccccc1
inactive: [1] 0.8% | [2] -3% | [3] -7.6% | [4] -69.7% | [5] -0.6% | [6] -4.05%

Cc1cccc2c1c1ccc3c(c1n2C)C(=O)C=CC3=O
inactive: [1] 5.05% | [2] -12.4% | [3] 4.6% | [4] 18.6% | [5] -11.2% | [6] -5%

O=C(Cc1cc[n+]([O-])cc1)C(=O)Nc1cc(Cl)c(Cl)cc1Cl
inactive: [1] -27.4% | [2] -11.9% | [3] -21.5% | [4] -17.1% | [5] -17.8% | [6] -20.1%

C=C1C(=O)OC2C=C(C)CC3C=C(CCC=C(C)CCC12)C(=O)O3 (configuration not stated)
inactive: [1] 0.5% | [2] -33.5% | [3] -13.2% | [4] 4.9% | [5] -27.8% | [6] -17.7%

O=C1C(Cl)N(c2ccc(Cl)cc2Cl)C1c1c[nH]c2ccccc12 (configuration not stated)
inactive: [1] -14.4% | [2] -13.9% | [3] -16.7% | [4] 3.05% | [5] 2.95% | [6] -20.4%

Cc1nc2cccc([N+](=O)[O-])c2n1CCCN(C)C
inactive: [1] 1.7% | [2] 6.5% | [3] 11.9% | [4] -8.9% | [5] 18.3% | [6] 10.1%

COC(=O)/C(=N/O)C(C(=O)C=C(C)C)C(=O)C(=O)Nc1nc2ccc([N+](=O)[O-])cc2s1 (configuration not stated)
inactive: [1] 18% | [2] -4.55% | [3] 10% | [4] -58.8% | [5] 5.95% | [6] 6.25%

O=C(c1ccccc1)C(Br)C(Br)c1ccc([N+](=O)[O-])cc1 (configuration not stated)
inactive: [1] 14.7% | [2] 39.9% | [3] 31.4% | [4] 24.2% | [5] -1.9% | [6] 21.6%

N=C1N=Nc2nc(C(C(=O)c3ccc(O)cc3O)c3nc4n(c3O)C(=N)N=N4)c(O)n21 (configuration not stated)
inactive: [1] 2.35% | [2] -4.3% | [3] 7.15% | [4] -24% | [5] -15.3% | [6] -2.4%

Cc1cc(-c2ccccc2)c(C#N)c(=O)[nH]1
inactive: [1] -4.5% | [2] 12.2% | [3] -10.8% | [4] -14.8% | [5] 3.65% | [6] -7.35%

[S-]c1n[n+](-c2ccccc2)c(-c2ccc(Cl)cc2)s1
inactive: [1] -2.05% | [2] 5.8% | [3] 7.75% | [4] -3.65% | [5] -4.85% | [6] 0.45%

CC(O)c1cccc(NC(=O)NC(C)(C)C)c1 (configuration not stated)
inactive: [1] 0.6% | [2] 3.05% | [3] -5% | [4] -74% | [5] 10.8% | [6] -6%

COC1(OC)N=C(N)C2(C#N)/C(=N/N(C)C)CC(C)C12C#N (configuration not stated)
inactive: [1] 11.9% | [2] 4.35% | [3] -18.4% | [4] -16.1% | [5] -22.8% | [6] -40.7%

O=[N+]([O-])c1ccc(Cl)c(OCCBr)c1
inactive: [1] 0% | [2] 3.15% | [3] -2.05% | [4] 1.15% | [5] 31.9% | [6] 9%
